Compound activity: PubChem BioAssay, National Center for Advancing Translational Sciences (NCATS)
An excerpt weighted towards active compounds, which were near 7% of everything screened.
JMJD2A Tudor: qHTS Assay for Inhibitors of JMJD2A-Tudor Domain; 390,000 tested, 4.4% active; AID 504339, 2011; Potency, µM (highest dose often 114 µM), hits mostly inhibitors; AlphaScreen JMJD2A-Tudor / H3K4me3 peptide binding; Lysine-specific demethylase 4A (Homo sapiens), O75164; further: nearly all actives have a fitted effect of over 50% in size
HP1b chromo inh: HTS for Inhibitors of HP1-beta Chromodomain Interactions with Methylated Histone Tails; Chromobox protein homolog 1 (Homo sapiens), P83916; AlphaScreen HP1-beta / biotin-H3K9me3 peptide binding; Potency, µM (titrated, usually from 114 µM), most hits filed as inhibitors; 390,000 tested, 0.56% active; AID 540317, 2011; further: nearly all actives have a fitted effect of over 70% in size
Target sequence (P83916 whole entry, looked up): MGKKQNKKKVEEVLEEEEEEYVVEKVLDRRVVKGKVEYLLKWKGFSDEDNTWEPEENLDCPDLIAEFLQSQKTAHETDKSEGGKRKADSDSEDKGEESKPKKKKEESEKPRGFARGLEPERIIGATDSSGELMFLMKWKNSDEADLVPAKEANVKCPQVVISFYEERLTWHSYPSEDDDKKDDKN
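Compound inhibition of the preformed complex between 50 nM HP1-beta and 50 nM biotinylated H3K9me3 peptide was read by AlphaScreen. Buffer was PBS pH 7.4 with 0.01% Tween-20. Incubations ran 30 min at room temperature, with 10 ug/mL donor/acceptor beads.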
PLK1 PBD inh: qHTS for Inhibitors of PLK1-PDB (polo-like kinase 1 - polo-box domain): Primary Screen; Plk1 PBD binding of FITC phosphopeptide, fluorescence polarization; Potency, µM, usual class: inhibitors; 360,000 tested, 2.8% active; AID 720504, 2013; further: series mostly up to about 57 µM; nearly all actives have a fitted effect of over 65% in size
BAZ2B inh: qHTS Assay for Inhibitors of BAZ2B; Bromodomain adjacent to zinc finger domain protein 2B (Homo sapiens), Q9UIF8; AlphaScreen BAZ2B-H3K14Ac peptide displacement; Potency, µM (series often up to 114 µM), actives largely listed as inhibitors; 360,000 tested, 4.4% active; AID 504333, 2011; further: nearly all actives have a fitted effect of over 60% in size
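Complex of BAZ2B and biotin-H3K14Ac (50 nM apiece) forms over 30 min at RT, then faces library compounds up to 110 uM for another 30 min; AlphaScreen beads added, 20 min dark incubation, luminescence read.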
KAT2A inh: qHTS Assay for Inhibitors of GCN5L2 | GCN5L2 HAT assay, ThioGlo1 CoA-SH fluorescence | Potency, µM (doses to about 58.9 µM), most hits filed as inhibitors | 390,000 tested, 0.21% active
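ThioGlo1-coupled HAT assay: 20nM GCN5L2, 70uM acetyl-CoA, 75uM H3(1-25) peptide, pH 7.5. Fluorescence read at 340/540nm at start and after 20 min at room temperature.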
PI5P4Ka inh: qHTS for Inhibitors of phosphatidylinositol 5-phosphate 4-kinase (PI5P4K) | Phosphatidylinositol 5-phosphate 4-kinase type-2 alpha (Homo sapiens), P48426 | PI5P4Kalpha enzyme, ADP-Glo luminescence, 60 min; stronger effect = lower value | max response, % | 330,000 tested, 1.2% active; active means max response of -50% or lower; inconclusive means between -30% and -50%; inactive means -30% or higher; further: value at the top dose of about 77 µM
Target sequence (P48426 whole entry, looked up): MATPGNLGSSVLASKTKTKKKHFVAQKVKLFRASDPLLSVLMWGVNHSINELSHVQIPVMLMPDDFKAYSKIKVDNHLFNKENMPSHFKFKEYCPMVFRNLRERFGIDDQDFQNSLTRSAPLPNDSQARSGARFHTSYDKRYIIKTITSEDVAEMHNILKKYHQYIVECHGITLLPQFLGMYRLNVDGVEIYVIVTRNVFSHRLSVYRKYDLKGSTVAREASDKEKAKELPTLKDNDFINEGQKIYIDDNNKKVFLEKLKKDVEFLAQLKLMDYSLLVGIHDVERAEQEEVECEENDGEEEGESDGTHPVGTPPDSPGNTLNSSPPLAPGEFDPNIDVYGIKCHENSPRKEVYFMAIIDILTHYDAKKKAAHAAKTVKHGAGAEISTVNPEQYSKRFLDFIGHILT
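Reactions run in 0.038 M HEPES pH 7.4, 0.28 mM EGTA, 0.1% CHAPS and 5% DMSO, with PI5P4Kalpha, substrate, compound and 5 microM ATP final, one hour at room temperature. Readout is ADP-Glo luminescence.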
Hits are given with their value; i = inactive; ? = inconclusive; nt = no result given; ! = not confirmed by another sample; [ ] = dose if it differs, or a comment. Unless noted, the call rests on the fitted dose curve; in most records, active means well fitted curve in the direction sought with a large enough effect; inconclusive means small, poorly fitted or top-dose-only effect, or another doubt; inactive means no such curve, though single readings can be large; an effect the other way counts as inactive or inconclusive.

SMILES | JMJD2A Tudor | HP1b chromo inh | PLK1 PBD inh | BAZ2B inh | KAT2A inh | PI5P4Ka inh
O=C(CNC(=O)[C@@H]1Cc2ccccc2CN1)NCc1ccco1 | i | i | i | i | i | i
CC(=O)CSc1ncnc2sc3c(c12)CCC3 | i | i | i | nt | i | i
CCC(=O)N1c2ccccc2CC1C(=O)NCc1ccc(N(C)C)cc1 (centres undefined) | i | i | nt | i | i | nt
COc1cc(-c2cc(-c3ccc(O)cc3)nc(N)c2C#N)ccc1O | i | i | i | ? | i | -51
COc1ccc(S(=O)(=O)N(C)C)cc1NCC(=O)Nc1cccc2ccccc12 | i | i | i | nt | nt | i
Clc1ccc(-c2cnnc(-c3ccccn3)n2)cc1 | 10µM | i | i | nt | i | i
C=C(C)CN1C(=O)c2ccccc2C1=O | i | i | i | i | i | nt
Nc1cc(C(=O)O)c(N)c2c1C(=O)c1ccccc1C2=O | ? | 14µM | 19µM | 14µM | i | -83
CC(=O)N1CCc2c(sc(NC(=O)c3ccc([N+](=O)[O-])o3)c2C(N)=O)C1 | nt | nt | ? | nt | nt | -64.6
COC(=O)c1cc2c(C)c(C)c3ccccn3c-2c1C(=O)OC | i | i | i | i | i | i
N#C/C(=C\c1ccc(OCc2ccccc2)cc1)C(N)=O | 14.1µM | ? | 9.47µM | i | i | -63.0
O=C(O)Cc1sc(Nc2ccccc2)nc1-c1ccc(Cl)cc1 | 45µM | ? | 21µM | i | i | i
COC(=O)c1ccc(CSC2=NC[C@@H]3[C@@H]4C(=O)N(Cc5ccccc5)C(=O)[C@@H]4[C@](C)(C(=O)OC)N23)cc1 | ? | i | i | nt | i | i
O=C(CSc1nnnn1-c1ccc(F)cc1)NC1CCCCC1 | 79µM | ? | 27µM | i | i | i
CCc1ccccc1OCCOc1ccc(C)cc1OC | i[11.4 µM] | i | 3µM | i | i | i
CCC(NC(=O)C1CCCC1)c1ccccc1 (centres undefined) | i | i | i | nt | nt | i
CCCCC1=CC2=C(c3ccco3)C(=O)C(C)(OC(=O)c3ccc(OC)cc3)C(=O)C2=CN1CCOC (centres undefined) | ? | i | i | 40µM | i | i
CC1CCCCC1NC(=O)C1CCC(CNS(=O)(=O)c2ccccc2)CC1 (centres undefined) | i | i | i | i | i | i
COc1ccccc1CCNC(=O)Cn1ccc2cc(S(=O)(=O)N3CCCC3)ccc21 | i | i | ? | i | i | i
CCC(C)(C)NC(=O)C1CCCN(S(=O)(=O)c2ccc3c(c2)CC(C)N3C(=O)C2CC2)C1 (centres undefined) | i | i | i | i | i | i
CN(CC(=O)Nc1ccc2c(c1)CCC2)CC(=O)Nc1ccccc1Br | 14µM | i | 6.7µM | i | i | i
Cc1ccnc(NC(c2ccsc2)c2ccc3ccc(C)nc3c2O)c1 (centres undefined) | ? | ? | 3µM | ? | i | ?
COc1cccc(CN2CCN(Cc3cccc(Br)c3)CC2)c1OC | 3.16µM | 22.4µM | i | 20µM | i | i
Cc1ccc2c(CC(=O)N(Cc3ccc(N(C)C)cc3)Cc3ccco3)coc2c1C | 13µM | ? | nt | 8.9µM | i | nt
CCOP(=O)(OCC)C(Nc1cccc([N+](=O)[O-])c1)c1ccc(OC)cc1 (centres undefined) | i | i | i | i | i | i
SMILES | JMJD2A Tudor | HP1b chromo inh | PLK1 PBD inh | BAZ2B inh | KAT2A inh | PI5P4Ka inh
O=C(Nc1nc(-c2ccccn2)cs1)c1ccc2c(c1)OCCO2 | 56µM | i | i | 22µM | i | i
CCN1/C(=C/c2ccc3cc(C)ccc3[n+]2C)Sc2ccc3sccc3c21 | 14.1µM | i | i | 44.7µM | i | i
N#C/C(=C\c1ccc(OCc2ccc(F)cc2)cc1)C(=O)Nc1cccc(C(=O)O)c1 | i | i | ? | 79.4µM | i | i
N#Cc1c(-n2ncnc2-c2ccc(Br)cc2)sc2c1CCCCC2 | ? | ? | nt | i | i | nt
Cc1ccc(NCc2n[nH]c(=S)n2-c2ccccc2)cc1 | ? | i | i | ? | i | i
O=C(CN1CCc2ccccc2C1)Nc1ccc(OC(F)(F)F)cc1 | i | i | i | i | i | i
CC(=O)c1cccc(NC(=O)C(C)OC(=O)c2cc(=O)[nH]c3ccccc23)c1 (centres undefined) | i | i | i | i | i | i
Oc1cncc(-c2cccnc2)c1 | i | i | i | i | i | i
CC(=O)Nc1ccc(C(=O)CCl)cc1 | i | i | 5.3µM | ? | i | i
COc1ccc(NS(=O)(=O)c2cc(NC(=O)c3ccc(Cl)cc3)ccc2N2CCOCC2)cc1 | i | i | i | nt | i | i
[O-][N+]1=c2ccc(Nc3ccccc3)cc2=NC12CCCCC2 | 40µM | ? | i | 20µM | i | i
N#C/C(=C/c1ccc(-c2ccc(S(N)(=O)=O)cc2)o1)c1nc2ccccc2s1 | i | i | i | i | i | -53
CNCCCOc1ccc(Cl)cc1C(C)(C)C | 45µM | ? | i | 32µM | i | i
COc1c(C)cc(S(=O)(=O)NCc2ccccn2)c(C)c1C | 25.1µM | i | i | i | i | i
O=[N+]([O-])c1ccc(S(=O)(=O)N2CCN(Cc3ccco3)CC2)cc1 | 8.9µM | 22µM | i | 20µM | i | i
C#CCOc1ccc(/C=C2/C(=O)N(c3cccc(C(=O)O)c3)N=C2C)cc1OC | ? | i | 1.9µM | i | i | i
CC(C)(C)OCC1CO1 (centres undefined) | i | i | i | i | i | i
Nc1nc(Nc2cc(F)cc(F)c2)nc(NC2CCCC2)n1 | i | nt | nt | nt | nt | nt
COc1ccc(S(=O)(=O)NCc2cccn2Cc2cccc(C)c2)cc1OC | i | i | nt | ? | i | nt
Cc1cccc(C)c1OCc1cc(=O)n2ccsc2n1 | i | i | nt | i | i | nt
O=C(Oc1cccc2cccnc12)c1cccc(-n2cnnn2)c1 | i | i | i | ? | i | i
S=c1[nH]nc2sc3ccccc3n12 | 1.1µM | i | i | nt | nt | i
CCN1/C(=C/c2ccc3ccccc3[n+]2CCCS(=O)(=O)[O-])C=Cc2cc(C)ccc21 | i | i | i | 44.7µM | i | i
